Results: the supplement of paper PMC6555819

Legend:
Assay in all cases: PBM binding z-score (relative to random genomic background probes); higher = stronger binding; sequences stand for … in GC…GCGATTGACAGCGTAGAATGAAGG
[1] = tested on: RARb homodimer (NR concentration 270 nM)
How it was run: (§1)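 Custom Agilent 4×180K protein-binding microarrays carried double-stranded probes, each with a 34-nt variable region. These regions held direct-repeat seeds, single-nucleotide variants, half-site ablations and random human genomic background sequences. Ligand-free nuclear receptor dimers were incubated on the arrays for 1 h, antibodies against each partner (one per run) detected binding, and scanned fluorescence was regression-normalized. Binding z-scores take the random background probes as reference.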

[2] = tested on: RARg:RXRa (NR concentration 270 nM, RXRa partner concentration 90 nM)
How it was run: as §1

[3] = tested on: RARg homodimer (NR concentration 270 nM)
How it was run: as §1

[4] = tested on: RXRa DBDmut IVT, anti-RXR (DBD mutation: RXRa K156A/R161A, NR concentration 90 nM)
How it was run: as §1

[5] = tested on: RXRa homodimer (NR concentration 180 nM)
How it was run: as §1

[6] = tested on: THRa:RXRa (NR concentration 90 nM, RXRa partner concentration 90 nM)
How it was run: as §1

[7] = tested on: THRa homodimer (NR concentration 90 nM)
How it was run: as §1

[8] = tested on: VDR homodimer (NR concentration 270 nM)
How it was run: as §1

Sequence	PBM binding z-score [1]	PBM binding z-score [2]	PBM binding z-score [3]	PBM binding z-score [4]	PBM binding z-score [5]	PBM binding z-score [6]	PBM binding z-score [7]	PBM binding z-score [8]
TCGAGTAGGTTACGGGGGCACTCAGGGATGAAGA	2.3	3.39	2.3	1.2	2.84	3.4	1.09	1.68
TCCAGTAGGTTACGGGGGCATTCAGGGATGAAGA	2.45	3.99	3.38	2.49	3.03	3.96	1.63	3.69
CCTTACGGGTCGCTGACAGGTTATAGCATTTGGA	1.02	2.45	1.01	0.55	1.78	0.913	-0.259	0.138
CCTACTGGGCGAAGGTCATTGATCAGTCAAAGCA	3.08	3.7	2.52	0.409	2.97	2.2	-0.298	1.33
CTAGGTAGGTTAAGGGGGTCATTCAGTTTGAAAG	3.87	4.95	3.79	1.97	5.77	3.78	2.19	5.84
CCTGCTAGGTCTATGGTCAGCTAAAGCAGCTCGC	0.163	-0.335	-0.344	0.301	-0.345	-0.0563	-0.394	-0.594
CTATGTAGGTTAAGGTGGTCATTCAGTTTGAAAG	1.42	1.02	1.05	0.518	1.08	1.36	0.282	0.721
CCTTACGGGTCACTGACAGCTTATAGCATTTGGA	2.97	4.67	4.43	2.04	4.76	2.32	0.275	0.89
ATATGTAGGTTAGTGTCATTCAGAAAGTAGGGAA	1.31	1.14	1.06	0.868	0.992	0.837	0.558	0.794
CCGAGTAGGTTATGAGGGGGCATTCAGTGCGAAT	2.32	2.98	2.83	1.66	1.95	3.88	1.86	3.74
CGAACTAGGTCATCAGGACAGTGAAGAGGTTGGA	3.22	4.14	4.73	1.67	2.99	3.38	1.97	0.876
CCGAGTAGGTTACGAAGGGGCATTCAGTGCGAAT	1.42	1.22	1.2	0.309	0.781	2.26	-0.808	1.23
AGTCAAAGTTCAGGACGAGGTAATGTAAAGCACG	3.05	4.89	4.72	3.05	3.37	3.5	1.44	2.1
TAGCCTAGGACATGCGGGCCAGTATAGTGTCGGC	-0.329	-0.38	0.0739	-1.32	-0.25	0.348	-0.342	-1.08
CGAACTAGGTCTCCAGGACAGTGAAGAGGTTGGA	-0.111	-0.0715	0.188	-0.342	-0.062	1.11	0.505	-0.34
CCTACTGGGCCGAGGTCATTGATCAGTCAAAGCA	3.3	4.27	3.11	1.96	4.68	3.52	2.67	4.32
CCGACTGGGGCAAAGGTTACCACACTCAGTACGA	2.37	3.51	1.67	-0.032	3.69	1.87	0.0247	0.177
CGAACTAGGTCATAGGACAGTGAAAGGCGACGTA	2.66	3.62	3.88	1.21	3.11	2.64	0.357	0.417
ATATGTAGGTTATCGGGTCATTCATTTTGCGCAT	3.18	3.28	2.49	1.65	3.49	3.53	2.79	3
ATCCAAAGGTCGAGGTGAGTATAGAGAAAGGGAA	3.21	4.69	4.83	1.19	5.1	3.07	1.07	1.09
TTACCAAGGTGAAGGTCGTGGATCCCTCTGTAGA	2.22	1.86	1.49	0.01	2.63	2.79	1.11	0.222
CCGAGTAGGTTACGAGTGGGCATTCAGTGCGAAT	0.401	0.298	0.292	-0.0539	0.364	0.606	-0.579	0.108
AATACAGGATCACTAGGCCAGAGTAGGTACGAAT	0.388	0.343	0.495	-0.317	0.367	-0.0476	-0.262	0.0243
CGTCCAAGGTCAGAGAGGTCAGTGACTGCCGAGT	5.15	6.31	6.93	3.54	5.25	4.26	2.58	5.42
CCGACTAGGTTACGAGGGGGCATTCAGTGCGAAT	2.21	2.97	2.26	1.5	1.62	3.52	0.757	3.12
TTACAAAGGTGAAAGGTCGTTGATGCACGCCTTG	3.48	5.85	3.31	1.05	7.68	3.11	0.398	1.64
AATACAGGGTCACTAGGCCCGAGTAGGTACGAAT	2.85	5.05	4.72	2.31	5.31	3.09	0.859	2.26
ATATGAAGGTTATCGGGTCATTCAGTTTGCGCAT	3.17	4	2.89	2.04	4.02	3.38	2.69	4.06
ACTAGGAGGACAAAGGTCAGAGCTACGCCAGTGA	4.5	6.01	5.64	0.898	5.85	3.37	0.874	0.936
